# Screening data as filed in PubChem.
# A selection: hits, their analogues and other compounds. The true share with any hit is near 0.9%.
# gsp antagonist – qHTS for Antagonists of gsp, the Etiologic Mutation Responsible for Fibrous Dysplasia/McCune-Albright Syndrome: qHTS. Potency, µM (titrated, usually from 76.9 µM), inactives show at the highest dose activity change, negative = inhibition, most hits filed as inhibitors. gsp-mutant cells, cAMP HTRF, 30 min. 340,000 compounds, 0.4% hits; calls by dose curve; cell line not stated here;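 note: intracellular cAMP measured with PDE inhibitor Ro 20-1724 present during compound exposure; potency is the fitted concentration of half-maximal effect; % is set by controls: 0 for no effect and ±100 for the full control effect; nearly all actives have a fitted effect of over 65% in size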
#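 G418-selected cells were plated in DMEM/10% FBS for 16-24 h at 37C, then treated with compounds plus the PDE inhibitor […] (300 uM solution added) for 30 min at 37C. Intracellular cAMP was measured by HTRF after 30 min lysis at room temperature.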
# RXFP1 ag – qHTS Assay for Agonists of the Relaxin Receptor RXFP1; Relaxin receptor 1 (Homo sapiens), Q9HBX9; HEK293T-RXFP1 cAMP TR-FRET, 30 min; response scale: percent of porcine relaxin response, buffer zero; Potency, µM (series often up to 57.5 µM), for inactives: at the top dose activation, most hits filed as activators; 370,000 compounds, 0.3% hits; AID 2676, 2010; active = well fitted activation curve with a large enough effect; inconclusive = small, poorly fitted or top-dose-only effect; note: potency is the fitted concentration of half-maximal effect; % is set by controls: 0 for no effect and ±100 for the full control effect; nearly all actives have a fitted effect of over 60% in size
# Target sequence (Q9HBX9 whole entry, looked up): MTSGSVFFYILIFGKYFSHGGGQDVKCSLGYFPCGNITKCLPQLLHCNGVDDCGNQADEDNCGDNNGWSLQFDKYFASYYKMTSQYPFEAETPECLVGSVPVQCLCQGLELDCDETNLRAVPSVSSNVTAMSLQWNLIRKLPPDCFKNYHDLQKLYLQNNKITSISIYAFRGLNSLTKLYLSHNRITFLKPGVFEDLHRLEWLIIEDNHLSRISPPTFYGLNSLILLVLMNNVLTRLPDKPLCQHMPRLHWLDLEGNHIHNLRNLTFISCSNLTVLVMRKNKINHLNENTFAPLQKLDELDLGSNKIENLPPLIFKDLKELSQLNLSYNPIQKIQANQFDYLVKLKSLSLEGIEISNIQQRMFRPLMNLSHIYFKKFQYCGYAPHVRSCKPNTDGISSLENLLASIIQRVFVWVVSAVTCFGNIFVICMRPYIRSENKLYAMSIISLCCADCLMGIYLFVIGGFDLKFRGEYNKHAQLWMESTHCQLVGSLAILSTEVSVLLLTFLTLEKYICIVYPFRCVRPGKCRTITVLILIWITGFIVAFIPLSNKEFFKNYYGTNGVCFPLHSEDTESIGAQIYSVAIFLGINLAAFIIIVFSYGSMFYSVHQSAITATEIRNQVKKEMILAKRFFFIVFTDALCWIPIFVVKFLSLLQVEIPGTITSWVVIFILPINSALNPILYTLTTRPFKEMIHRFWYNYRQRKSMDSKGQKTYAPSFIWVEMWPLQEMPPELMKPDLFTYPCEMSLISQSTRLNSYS
#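 HEK293 cells stably expressing RXFP1, treated 30 min at 37C with compounds plus PDE4 inhibitor Ro 20174; cAMP measured by HTRF TR-FRET. Normalized to buffer and 29 nM porcine relaxin; EC50 by Hill fit.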
# gsp ag – qHTS for Agonist of gsp, the Etiologic Mutation Responsible for Fibrous Dysplasia/McCune-Albright Syndrome: qHTS. gsp mutant cells, cAMP HTRF, 30 min. Potency, µM (series often up to 76.9 µM), for the others: at the top dose activation (cAMP increase), hits mostly activators. 340,000 compounds, 0.13% hits; active = well fitted activation curve with a large enough effect; inconclusive = small, poorly fitted or top-dose-only effect, or another doubt; inactive = no such curve, though single readings can be large or run the other way; cell line not stated here;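 note: phosphodiesterase inhibitor Ro 20-1724 added with compounds to block cAMP breakdown; potency is the fitted concentration of half-maximal effect; nearly all actives have a fitted effect of over 60% in size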
#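 Cells stably selected in G418 were plated at 2000/well, grown 16-24 hr, then given compounds in DMSO with the PDE inhibitor […] (300 uM solution added) for 30 min at 37C; cAMP was read by HTRF.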
# RXFP1 antagonist – qHTS Assay for Antagonists of the Relaxin Receptor RXFP1; 350,000 compounds, 0.59% hits; AID 1259400, 2018; activity change, negative = inhibition, % at 57.5 µM; HEK293-RXFP1, relaxin-stimulated cAMP HTRF, 30 min; hits give low values;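 active = activity change of -60% or lower, but not beyond a set lower limit; inconclusive = change between -60% and -40%, or beyond the set limit; inactive = change above -40%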; note: % is set by controls: 0 for no effect and ±100 for the full control effect
# * hit, by the source's call; ? = inconclusive; / = no result given; [ ] = remark or other dose.
SMILES,gsp antagonist,RXFP1 ag,gsp ag,RXFP1 antagonist
CSc1ccc(CN2CCc3c([nH]c4ccccc34)C2)cc1,9.4%,-0.4%,6.6%[15.4 µM],-34.0
Cc1cccc(CN2CCc3c([nH]c4ccccc34)C2)c1,1.9%,2.8%,-3.1%,?
CCOC(=O)c1c(C)[nH]sc1=S,11.2%,25.1µM*,35.8%[15.4 µM],8.9
CN(C)CCCNC(=S)NCC(c1ccc(Cl)cc1Cl)c1c[nH]c2ccccc12 (stereo unspecified),9.2%,2.1%,11.8%[15.4 µM],-60.6*
Cn1c(SCc2ccccc2)nccc1=O,5.0%,/,-2.2%[15.4 µM],-8.5
CCOc1ncccc1C(=O)OC(C)C(=O)NC(=O)NC1CCCCC1 (stereo unspecified),6.9%,-1.5%,6.31µM*,-14.4
CCn1ccc(NS(=O)(=O)c2ccc(N)cc2)nc1=O,/,/,/,-16.3
CCOC(=O)C1=C(CS(=O)(=O)c2ccc(C)c(C)c2)NC(=O)NC1c1ccccc1OCC (stereo unspecified),/,0.8%,/,/
O=C(COC(=O)COc1ccc(Cl)cc1)NCCNC(=O)COC(=O)COc1ccc(Cl)cc1,-2.6%,0.3%,-1.7%[15.4 µM],-72.5*
O=C(c1cccc(Oc2ccc([N+](=O)[O-])cc2Cl)c1)N1CCCCC1,4.5%,1.3%,-28.5%,-7.6
Cc1nnc(-c2ccc(Oc3ccc(Br)cc3)c([N+](=O)[O-])c2)o1,50.1µM*,0.4%,-19.1%,-6.7
CCOC(=O)c1ccc(NC(=O)Cn2cc(C(=O)c3ccc(CC)cc3)c(=O)c3ccc(C)nc32)cc1,/,31.6µM*,/,-0.1
O=C(Nc1ccc2c(c1)OCO2)c1cccc(S(=O)(=O)N2CCCC2)c1,?,0.1%,?,16.8
COCCc1ccc(OCC2CO2)cc1 (stereo unspecified),/,/,/,5.3
CCOc1ccc(OCCOc2ccc(/C=C/C(=O)O)cc2OCC)cc1,20µM*,2.3%,24.9%[15.4 µM],-4.3
COc1cc(OC)cc(-c2n[nH]c(=S)n2-c2ccc3c(c2)OCO3)c1,-14.9%,9.9%,7.08µM*,-16.3
Cc1cccc(Cl)c1NC(=O)N1CCN(c2ccnc3cc(Cl)ccc23)CC1,28.2µM*,3.1%,22.6%,-4.3
COc1cccc(CC2(CO)CCCN(Cc3ccc(C)s3)C2)c1 (stereo unspecified),4.9%,-1.2%,13.1%[15.4 µM],-78.0*
OC[C@H]1O[C@@H](OCCc2ccc(O)cc2)[C@H](O)[C@@H](O)[C@H]1O,/,/,/,-5.8
COc1cc(C2C(C(=O)c3ccc(C)o3)=C(O)C(=O)N2CCN2CCOCC2)ccc1OCCC(C)C (stereo unspecified),4.6%,15.8µM*,38.3%[15.4 µM],7.7
COc1ccc(CNC(=O)c2ccc3c(c2)N(Cc2ccccc2C)C(=O)c2ccccc2S3=O)cc1 (stereo unspecified),/,2.0%,/,6.5
Cc1[nH]n(-c2ncc(-c3ccc(Cl)cc3)s2)c(=O)c1C(c1ccc(Cl)cc1)C(C#N)C#N (stereo unspecified),-7.3%,0.7%,-6.4%[15.4 µM],-87.8*
CCc1cccc(C)c1NC(=O)C(CC)Sc1nncn2c1cc1occc12 (stereo unspecified),/,?,/,-0.4
Cc1ccccc1N/N=C/c1sc(=O)n(Cc2cccc(C(=O)O)c2)c1Cl,?,-2.4%,?,-72.7*
N#C/C(=C/c1ccc(Sc2nc3ccccc3[nH]2)o1)c1cccc(F)c1,35.5µM*,-0.9%,17.2%,-2.2
SMILES,gsp antagonist,RXFP1 ag,gsp ag,RXFP1 antagonist
COc1ccc(C(C)=O)cc1CSc1nnc(Nc2ccc(C)cc2C)s1,-29.2%,1.5%,-13.9%[15.4 µM],4.7
CN(Cc1ccccc1F)c1nc(-c2cccnc2)nc2ccccc12,?,-3.0%,1.0%[15.4 µM],-67.3*
CC(=O)Nc1ccc(NC(=O)c2c(C)nn(-c3ccccc3)c2-n2cccc2)cc1,/,-1.6%,/,/
COc1ccccc1N1CCN(C(=S)Nc2ccc(S(=O)(=O)N3CCOCC3)cc2)CC1,31.6µM*,2.4%,3.9%[15.4 µM],-5.4
Cc1cc(C)c(S(=O)(=O)N2CCOC2CNC(=O)C(=O)NCc2ccccn2)c(C)c1 (stereo unspecified),6.9%,-1.3%,-29.1%,0.4
COC(=O)c1ccc2c(=O)n(-c3ccccc3)c(=S)[nH]c2c1,-12.9%,-1.0%,-33.4%,-98.7*
CCc1ccc(-n2nc(CO)c(C(=O)NC)n2)cc1,/,0.2%,/,-7.6
